Several values for one entry are separate records, joined by “and”; a condition that tells them apart may be missing. Identical values can stand only once. About 2,000 (36%) of roughly 5,500 compounds were called active. Roughly 18% stayed inconclusive and do not appear here. No stated cut-off is given here; in the data, active means normalized growth mostly below about 0.91 (no sharp cut-off); inconclusive means no clear call, values can overlap the other calls; inactive means mostly above about 0.92. Some of the results follow.
Assay: chemical genetic growth profiling, strain panel (AID 1159580);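 further: tested at 20 µM; growth read once vehicle control cultures reached saturation at 30 °C; 1 = growth at the plate median or of vehicle wells; lower values mean less growth of the strain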
Details: S. cerevisiae deletion strains, growth OD

Measured: normalized growth

C[C@]12CCC(=O)C=C1CCC1C2CC[C@@]2(C)C1CC[C@@H]2O (some centres not stated)
inactive: locus YAL013W, strain DEP1, active compounds read low 1.01 | locus YAL021C, strain ccr4, active compounds read low 0.967 | locus YAL026C, strain drs2, active compounds read low 1 | locus YAL030W, strain snc1, active compounds read low 0.997 | locus YBL061C, strain skt5, active compounds read low 0.987 | locus YBR009C, strain hhf1, active compounds read low 0.99 | locus YBR021W, strain FUR4, active compounds read low 0.97 | locus YBR023C, strain chs3, active compounds read low 0.988 | locus YBR171W, strain sec66, active compounds read low 0.969 | locus YBR229C, strain ROT2, active compounds read low 1.02 | locus YBR231C, strain swc5, active compounds read low 0.99 | locus YBR279W, strain paf1, active compounds read low 0.998 | locus YCL011C, strain gbp2, active compounds read low 0.993 | locus YCL016C, strain dcc1, active compounds read low 0.988 | locus YCL029C, strain bik1, active compounds read low 1.02 | locus YCL061C, strain MRC1, active compounds read low 0.993 | locus YCL069W, strain vba3, active compounds read low 0.999 | locus YCR088W, strain abp1, active compounds read low 1 | locus YDL005C, strain med2, active compounds read low 0.989 | locus YDL035C, strain GPR1, active compounds read low 0.988 | locus YDL040C, strain nat1, active compounds read low 0.985 | locus YDL074C, strain BRE1, active compounds read low 0.995 | locus YDL101C, strain DUN1, active compounds read low 1.01 | locus YDL134C, strain PPH21, active compounds read low 1.03 | locus YDL185W, strain tfp1, active compounds read low 1.03 | locus YDL192W, strain arf1, active compounds read low 1.03 | locus YDR001C, strain nth1, active compounds read low 0.996 | locus YDR069C, strain doa4, active compounds read low 0.977 | locus YDR101C, strain arx1, active compounds read low 1.01 | locus YDR137W, strain rgp1, active compounds read low 0.96 | locus YDR150W, strain NUM1, active compounds read low 1.03 | locus YDR159W, strain sac3, active compounds read low 0.963 | locus YDR162C, strain NBP2, active compounds read low 0.996 | locus YDR195W, strain ref2 1.01 | locus YDR297W, strain sur2, active compounds read low 0.993 | locus YDR318W, strain mcm21, active compounds read low 1.02 | locus YDR334W, strain swr1, active compounds read low 1.01 | locus YDR335W, strain msn5, active compounds read low 0.989 | locus YDR388W, active compounds read low 1.03 | locus YDR392W, strain spt3, active compounds read low 0.934 | locus YDR502C, strain sam2, active compounds read low 1.01 | locus YEL003W, strain gim4, active compounds read low 0.983 | locus YEL037C, strain rad23, active compounds read low 0.994 | locus YEL061C, strain CIN8 (second series), active compounds read low 0.988 | locus YEL061C, strain CIN8, active compounds read low 1.02 | locus YER015W, strain faa2, active compounds read low 0.995 | locus YER016W, strain bim1, active compounds read low 0.989 | locus YER110C, active compounds read low 1.04 | locus YER111C, strain swi4, active compounds read low 0.986 | locus YER155C, strain BEM2 (second series), active compounds read low 0.981 | locus YER155C, strain BEM2, active compounds read low 1.01 | locus YER167W, strain BCK2, active compounds read low 1.05 | locus YFR010W, strain ubp6, active compounds read low 1 | locus YGL078C, strain dbp3, active compounds read low 0.985 | locus YGL086W, strain mad1, active compounds read low 1.03 | locus YGL167C, strain pmr1, active compounds read low 0.964 | locus YGL173C, strain kem1, active compounds read low 0.967 | locus YGL227W, strain vid30, active compounds read low 0.992 | locus YGL240W, strain doc1, active compounds read low 0.965 | locus YGL248W, strain PDE1, active compounds read low 1.02 | locus YGL253W, strain hxk2, active compounds read low 0.991 | locus YGR078C, strain PAC10, active compounds read low 1.02 | locus YGR135W, strain pre9, active compounds read low 1.01 | locus YGR229C, strain SMI1, active compounds read low 1.04 | locus YGR252W, strain gcn5, active compounds read low 1.01 | locus YHR013C, strain ard1, active compounds read low 1.02 | locus YHR027C, strain rpn1, active compounds read low 0.997 | locus YHR030C, strain SLT2, active compounds read low 1.03 and 1.13 | locus YHR079C, strain IRE1 (second series), active compounds read low 1.02 | locus YHR079C, strain IRE1, active compounds read low 0.993 | locus YHR094C, strain hxt1, active compounds read low 1.03 | locus YHR129C, strain ARP1, active compounds read low 1.03 | locus YHR142W, strain chs7, active compounds read low 0.991 | locus YHR200W, strain rpn10, active compounds read low 1.03 | locus YIL066C, strain RNR3, active compounds read low 1.01 | locus YIL073C, strain SPO22, active compounds read low 1.09 | locus YIL125W, strain kgd1, active compounds read low 1.03 | locus YIR030C, strain dcg1, active compounds read low 1.03 | locus YJL092W, strain hpr5, active compounds read low 0.997 | locus YJL095W, strain BCK1 (second series), active compounds read low 0.987 | locus YJL095W, strain BCK1, active compounds read low 1.02 and 0.998 | locus YJL115W, strain asf1, active compounds read low 0.994 | locus YJL129C, strain trk1, active compounds read low 0.963 | locus YJL134W, strain LCB3, active compounds read low 1.02 | locus YJL154C, strain vps35, active compounds read low 0.997 | locus YJL164C, strain tpk1, active compounds read low 1.01 | locus YJL166W, strain qcr8, active compounds read low 0.986 | locus YJL168C, strain set2, active compounds read low 1.02 | locus YJL187C, strain SWE1 (second series), active compounds read low 1 | locus YJL187C, strain SWE1, active compounds read low 0.992 | locus YJR043C, strain POL32, active compounds read low 1.02 | locus YJR066W, strain TOR1, active compounds read low 0.999

Reference: PubChem BioAssay AID1159580 (chemical genetic matrix, 2015)
